Measurements reported in PubChem BioAssay (Tox21).
Where “and” joins values, the source holds several entries; their conditions need not be identical. Equal values may be shown once. Results filed as inconclusive are left out. More than one record can exist for a structure, and the calls need not agree. Calls of active or inactive are those of the source. Unless noted, calls follow the shape of the dose curve; as a rule, active = well fitted curve in the direction sought with a large enough effect in the repeat runs; inconclusive = weak or mixed curves; inactive = no such curve, though single readings can be large; an effect the other way counts as inactive or inconclusive.

Key:
[1] = qHTS assay for small molecule agonists of the p53 signaling pathway (AID 651631; calls by dose curve; also: nearly all actives have a fitted effect of over 15% in size)
Procedure, shortened: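 HCT-116 cells carrying a stable p53 response element–beta-lactamase reporter were plated, rested 5 h at 37 °C, then exposed to compound in DMSO for 16 h at 37 °C; reporter activity was read as FRET substrate fluorescence after 2 h at room temperature.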

[2] = qHTS assay for small molecule agonists of the p53 signaling pathway - cell viability (AID 651633; calls by dose curve; also: series mostly up to about 83 µM; nearly all actives have a fitted effect of over 30% in size)
Procedure, shortened: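 p53RE-bla cells, seeded at 4,000 per well and rested 5 h at 37 C/5% CO2, received compounds in DMSO for 16 h at 37 C. CellTiter-Glo was then added, and luminescence was read after 30 min at room temperature to gauge cytotoxicity.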

[3] = qHTS assay for small molecules that induce genotoxicity in human embryonic kidney cells expressing luciferase-tagged ATAD5 - cell viability (AID 651634; calls by dose curve; also: nearly all actives have a fitted effect of over 25% in size)
Procedure, shortened: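 Cytotoxicity counter-readout: after 15.5 hr compound treatment at 37C, live-cell protease activity in ATAD5-luciferase HEK293T cells measured by CellTiter-Fluor fluorescence, 30 min development at 37C.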

[4] = qHTS assay for small molecule disruptors of the mitochondrial membrane potential - cell viability (AID 720634; calls by dose curve;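 also: human HepG2 liver cancer cells; series mostly up to about 83 µM; nearly all actives have a fitted effect of over 20% in size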)
Procedure, shortened: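 Cytotoxicity was quantified from ATP content by CellTiter-Glo luminescence in the same wells as the MMP dye read-out. HepG2 (2,000 cells/well) were plated overnight and exposed to compounds for 1 hr at 37 C.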

[5] = qHTS assay for small molecule disruptors of the mitochondrial membrane potential (AID 720635); also: potency is read from the fitted curve at half-maximal effect
Procedure, shortened: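 HepG2 cells (2,000/well) attached overnight at 37C, then took compound for 1 hr at 37C, 5% CO2. Mito-MPS dye was added for 30 min; fluorescence was read at 490/535 nm (monomers) and 540/590 nm (aggregates).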

[6] = qHTS assay to test for compound auto fluorescence at 590 nm (red) in HepG2 cells (AID 720674)
Procedure, shortened: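 Compound auto-fluorescence is scored relative to Rose Bengal sodium, measured at 540/590 nm in live HepG2 cultures after 1 hr compound contact (37 C, 5% CO2).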

[7] = qHTS assay to test for compound auto fluorescence at 535 nm (green) in HepG2 cells (AID 720675)
[8] = qHTS assay to test for compound auto fluorescence at 460 nm (blue) in HEK293 cells (AID 720678)
Procedure, shortened: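 After cell attachment (4-5 hr, 37C), compounds were pinned onto HEK293 monolayers in 10% dialyzed FBS medium. The blue channel (405/460 nm) was read following overnight culture. Equivalency was calculated against triamterene.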

[9] = qHTS assay to test for compound auto fluorescence at 590 nm (red) in HEK293 cells (AID 720679)
Procedure, shortened: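 Plates of HEK293 cells (10% dialyzed FBS) are treated with 23 nL compound or DMSO vehicle after a 4-5 hr attachment period, incubated overnight at 37C, and read for red fluorescence at 540/590nm.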

[10] = qHTS assay to test for compound auto fluorescence at 535 nm (green) in HEK293 cells (AID 720680)
[11] = qHTS assay to test for compound auto fluorescence at 460 nm (blue) in HEK293 cell free culture (AID 720681)
Procedure, shortened: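 Test compounds were pinned into cell-free culture medium (DMEM with 10% FBS) and fluorescence was read directly at Ex/Em 405/460 nm. Signals were expressed as fluorescence equivalents of triamterene, with DMSO vehicle as control.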

[12] = qHTS assay to test for compound auto fluorescence at 535 nm (green) in HEK293 cell free culture (AID 720682)
Procedure, shortened: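 Read-out: 485/535 nm fluorescence intensity, calibrated against fluorescein. Medium only (DMEM + 10% FBS, no cells); test compound or DMSO vehicle added by pintool before plate reading.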

[13] = qHTS assay to test for compound auto fluorescence at 590 nm (red) in HEK293 cell free culture (AID 720683)
Procedure, shortened: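 Tox21 10K library compounds were pinned into cell-free DMEM with 10% FBS and fluorescence was read at excitation 540 nm. Activity is expressed as Rose Bengal sodium equivalency.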

[14] = qHTS assay to test for compound auto fluorescence at 590 nm (red) in HepG2 cell free culture (AID 720684)
Procedure, shortened: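 Ex 540 / Em 590 nm read of compound in cell-free MEM (10% FBS). Rose Bengal sodium reference.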

[15] = qHTS assay to test for compound auto fluorescence at 460 nm (blue) in HepG2 cell free culture (AID 720685)
Procedure, shortened: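 Cell-free plates of MEM plus 10% FBS received 23 nL compound or DMSO vehicle; blue-channel (405/460 nm) intensity scored against triamterene as reference fluorophore.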

[16] = qHTS assay to test for compound auto fluorescence at 535 nm (green) in HepG2 cell free culture (AID 720686)
[17] = qHTS assay to test for compound auto fluorescence at 460 nm (blue) in HepG2 cells (AID 720687)
Procedure, shortened: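 Cells (2,000/well in MEM with 10% FBS) attached overnight at 37 C, then were exposed to compound or DMSO for 1 hr at 37 C, 5% CO2. Fluorescence read at Ex/Em 405/460 nm, expressed as triamterene-equivalent signal.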

[18] = molecular target: Glucocorticoid receptor (Homo sapiens) (UniProt P04150); assay: qHTS assay to identify small molecule agonists of the glucocorticoid receptor (GR) signaling pathway (AID 720691; active = well fitted activation curve with a large enough effect in the signal ratio in the repeat runs, not every such curve was filed as active; the % refers to the signal ratio)
Glucocorticoid receptor (Homo sapiens), sequence (P04150 whole entry, looked up): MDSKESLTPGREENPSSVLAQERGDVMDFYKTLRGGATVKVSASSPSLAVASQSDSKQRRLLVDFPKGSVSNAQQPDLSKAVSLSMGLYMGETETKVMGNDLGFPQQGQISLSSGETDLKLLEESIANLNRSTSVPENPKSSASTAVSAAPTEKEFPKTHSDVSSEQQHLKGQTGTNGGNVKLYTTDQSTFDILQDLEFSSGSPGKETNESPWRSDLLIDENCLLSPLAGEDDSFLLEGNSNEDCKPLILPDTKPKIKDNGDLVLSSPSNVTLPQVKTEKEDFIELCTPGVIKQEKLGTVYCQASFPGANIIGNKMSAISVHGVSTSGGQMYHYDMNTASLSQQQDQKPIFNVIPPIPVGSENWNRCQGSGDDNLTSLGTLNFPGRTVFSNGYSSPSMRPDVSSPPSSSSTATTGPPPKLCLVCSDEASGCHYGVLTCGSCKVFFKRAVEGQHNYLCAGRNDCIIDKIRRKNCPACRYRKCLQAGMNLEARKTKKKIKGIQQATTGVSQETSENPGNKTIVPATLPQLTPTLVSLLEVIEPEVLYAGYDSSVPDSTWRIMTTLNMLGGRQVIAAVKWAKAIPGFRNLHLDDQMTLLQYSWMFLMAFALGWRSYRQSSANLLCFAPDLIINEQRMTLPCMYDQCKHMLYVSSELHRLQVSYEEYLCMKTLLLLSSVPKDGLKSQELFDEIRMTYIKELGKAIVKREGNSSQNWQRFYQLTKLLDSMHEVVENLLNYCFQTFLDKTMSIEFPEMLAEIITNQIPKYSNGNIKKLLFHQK
Procedure, shortened: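 Agonist-mode qHTS in HeLa cells stably expressing a glucocorticoid-response-element beta-lactamase reporter. Fluorescence intensity read with FRET substrate (2 h, room temperature) after 18 h compound treatment at 37 C.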

[19] = molecular target: Glucocorticoid receptor (Homo sapiens) (UniProt P04150); assay: qHTS assay to identify small molecule antagonists of the glucocorticoid receptor (GR) signaling pathway (AID 720692; active = well fitted inhibition curve with a large enough effect in the signal ratio in the repeat runs, not every such curve was filed as active; the % refers to the signal ratio)
Procedure, shortened: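 Inhibition of dexamethasone-driven (5 nM final) beta-lactamase expression was measured in GRE-reporter HeLa cells over 18 h at 37C. Fluorescence was read after 2 h with the B/G FRET substrate at room temperature.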

[20] = qHTS assay for small molecules that induce genotoxicity in human embryonic kidney cells expressing luciferase-tagged ATAD5 (AID 651632); also: nearly all actives have a fitted effect of over 15% in size
Procedure, shortened: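 A rise in luciferase signal from ATAD5-tagged HEK293T cells marks genetic stress. Cells were exposed to compounds for 16 hr at 37C, 5% CO2, then luciferase was quantified after a 30 min room-temperature incubation with Amplite.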

Measured: Potency

CC(=O)C1CCOC1=O (stereo not drawn)
not listed: [20]
inactive: all other assays above

Cc1cccc(N)c1C
not listed: [5]
inactive: all other assays above

O=C(O)C1C(C(=O)O)C2(Cl)C(Cl)=C(Cl)C1(Cl)C2(Cl)Cl (stereo not drawn)
not listed: [20]
inactive: all other assays above

N#Cc1ccccn1
not listed: [18] | [19] | [20]
inactive: all other assays above

Cc1ccccc1N
not listed: [18] | [19] | [20]
inactive: all other assays above

CCNc1nc(Cl)nc(NC(C)C)n1
not listed: [4] | [5]
inactive: all other assays above

OCC(O)CCl (stereo not drawn)
not listed: [20]
inactive: all other assays above

C/C=C/c1ccc2c(c1)OCO2
active: [5] 62.3 µM
not listed: [16] | [18] | [19] | [20]
inactive: all other assays above

COP(=S)(OC)SCN1C(=O)c2ccccc2C1=O
not listed: [16] | [20]
inactive: all other assays above

CNC(=O)O/N=C(\SC)C(=O)N(C)C
not listed: [16] | [18] | [19] | [20]
inactive: all other assays above

C[C@H]1C(=O)O[C@@H]2CCN3CC=C(COC(=O)[C@](C)(O)[C@]1(C)O)[C@H]23
not listed: [4] | [5] | [16]
inactive: all other assays above

CC[N+](=O)[O-]
not listed: [5]
inactive: all other assays above

ClCCOCCCl
not listed: [20]
inactive: all other assays above

O=[N+]([O-])c1ccc(Cl)cc1
not listed: [20]
inactive: all other assays above

CCCCCCCCCCCCCCCCCC(=O)O
inactive and 54.1 µM (active): [5]
not listed: [1] | [2] | [16] | [18] | [19] | [20]
inactive: all other assays above

CN(C)C(=O)Cl
not listed: [1]
inactive: all other assays above

O=P1(NCCCl)OCCCN1CCCl (stereo not drawn)
not listed: [1] | [2]
inactive: all other assays above
